Measured values from PubChem BioAssay (NCATS).
Records with an inconclusive call do not appear. Active and inactive are the calls of the source. Calls follow the shape of the dose curve; as a rule, active = well fitted curve in the direction sought with a large enough effect; inconclusive = small, poorly fitted or top-dose-only effect, or another doubt; inactive = no such curve, though single readings can be large; an effect the other way counts as inactive or inconclusive.

Key:
[1] = biological target: Phenylethanolamine N-methyltransferase (Homo sapiens) (UniProt P11086); experiment: Confirmatory Screen for Target Class Profiling of Small Molecule Inhibitors of Methyltransferases (AID 1745852); settings: MTase-Glo luminescence, SAH detection, recombinant enzyme; measured here: PNMT max response; stronger effect = lower value
Phenylethanolamine N-methyltransferase (Homo sapiens), sequence (P11086 whole entry, looked up): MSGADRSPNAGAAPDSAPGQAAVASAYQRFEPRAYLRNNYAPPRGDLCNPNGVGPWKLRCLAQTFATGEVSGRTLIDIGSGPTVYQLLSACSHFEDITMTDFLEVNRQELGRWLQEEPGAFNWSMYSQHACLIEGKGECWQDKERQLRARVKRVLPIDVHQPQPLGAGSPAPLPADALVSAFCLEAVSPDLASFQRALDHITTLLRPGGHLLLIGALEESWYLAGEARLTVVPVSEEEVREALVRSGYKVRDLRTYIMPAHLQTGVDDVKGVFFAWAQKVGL

[2] = biological target: Metallo-beta-lactamase type 2 (Klebsiella pneumoniae) (UniProt C7C422); experiment: qHTS to identify inhibitors of the New Delhi Metallo-beta-lactamase (NDM): assay validation screen against the NCATS LOPAC Collection (AID 1794843);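 also: nitrocefin turnover by NDM-1 measured as 485 nm absorbance at plateau; % is scaled to controls: 0 for no effect and ±100 for the full control effect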
Metallo-beta-lactamase type 2 (Klebsiella pneumoniae), sequence (C7C422 whole entry, looked up): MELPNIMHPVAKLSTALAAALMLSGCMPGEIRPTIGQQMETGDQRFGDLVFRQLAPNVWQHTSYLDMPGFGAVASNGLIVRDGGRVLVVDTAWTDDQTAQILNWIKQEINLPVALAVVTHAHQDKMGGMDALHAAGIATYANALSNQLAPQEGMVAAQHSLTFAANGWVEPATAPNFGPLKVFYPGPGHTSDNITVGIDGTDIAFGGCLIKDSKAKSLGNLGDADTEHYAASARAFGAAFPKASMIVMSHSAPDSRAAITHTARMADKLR
Summary of the method: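 NDM-1 at 2 nM final in 50 mM HEPES pH 7.0, 1 uM ZnSO4, 0.01% Tween20, preincubated with LOPAC compounds pinned in DMSO; 50 uM nitrocefin (stock) added. Hydrolysis read as absorbance at 485 nm in the plateau phase.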

[3] = biological target: Glutathione peroxidase 1 (Homo sapiens) (UniProt P07203); experiment: Primary qHTS Assay for Inhibitors of Recombinant Selenoprotein Glutathione Peroxidase 1 (GPX1) (AID 1845191); also: nearly all actives have a fitted effect of over 65% in size; also: potency is read from the fitted curve at half-maximal effect; as to activity, negative = inhibition: % is scaled to controls: 0 for no effect and ±100 for the full control effect
Glutathione peroxidase 1 (Homo sapiens), sequence (P07203 whole entry, looked up): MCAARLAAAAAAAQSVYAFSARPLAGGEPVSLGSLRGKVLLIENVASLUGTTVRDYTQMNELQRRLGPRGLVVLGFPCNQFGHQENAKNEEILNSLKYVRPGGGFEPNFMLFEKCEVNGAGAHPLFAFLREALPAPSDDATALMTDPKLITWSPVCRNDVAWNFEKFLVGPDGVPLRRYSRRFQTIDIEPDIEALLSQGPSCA
Summary of the method: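 GR-coupled readout: NADPH consumption tracked by fluorescence, ex 340/em 450 nm, at t=0 and after 15 min at RT. Final mix 10 nM GPX1, 1 mM GSH, 0.5 mM CHP, 0.5 mM NADPH, 100 nM GR, 0.01% BSA, following 30 min enzyme–compound preincubation.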

[4] = biological target: Phospholipid hydroperoxide glutathione peroxidase GPX4 (Homo sapiens) (UniProt P36969); experiment: Primary qHTS Assay for Inhibitors of Recombinant Selenoprotein Glutathione Peroxidase 4 (GPX4) (AID 1845192); settings: outcome: dose series up to 50 µM unless noted; also: nearly all actives have a fitted effect of over 65% in size
Phospholipid hydroperoxide glutathione peroxidase GPX4 (Homo sapiens), sequence (P36969 whole entry, looked up): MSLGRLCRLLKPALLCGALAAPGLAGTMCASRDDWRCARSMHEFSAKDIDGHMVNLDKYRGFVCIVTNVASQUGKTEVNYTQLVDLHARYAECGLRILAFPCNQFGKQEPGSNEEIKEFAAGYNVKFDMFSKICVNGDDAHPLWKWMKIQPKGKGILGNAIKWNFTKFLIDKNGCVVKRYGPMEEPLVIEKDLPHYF
Summary of the method: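 Steps: GPX4 plus compound, 30 min RT; add GR/GSH/NADPH master mix; start with cumene hydroperoxide; read 340/450 nm fluorescence at 0 and 15 min. Finals were 200 nM GPX4, 1 mM GSH, 0.5 mM CHP, 0.5 mM NADPH, 100 nM GR.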

[5] = tested on: 3D7; experiment: qHTS profiling for inhibitors of Plasmodium falciparum proliferation (AID 504749); also: nearly all actives have a fitted effect of over 60% in size; also: potency is read from the fitted curve at half-maximal effect;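 as to activity, negative = inhibition: 0% = DMSO vehicle and full inhibition = artemisinin control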; settings: P. falciparum in erythrocytes, SYBR Green DNA, 72 h; series mostly up to 28.7 µM
Summary of the method: (§1)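 SYBR Green fluorescence (ex 485 nm, em 535 nm) reports parasite DNA after 72 h compound exposure of infected red cells at 0.3% parasitemia, 2.5% hematocrit; signal normalized to 0.29 uM artemisinin and vehicle wells.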

[6] = tested on: 7G8; experiment: as above; settings: P. falciparum in erythrocytes, SYBR Green DNA, 72 h; series mostly up to 28.7 µM
Summary of the method: as §1

[7] = tested on: AS120; experiment: as above; settings: P. falciparum in erythrocytes, SYBR Green DNA, 72 h; series mostly up to 28.7 µM
Summary of the method: as §1

[8] = NCATS anti-infectives library activity on HEK293 viability as a counter-qHTS vs the C. elegans viability qHTS (AID 1745854); also: % is scaled to controls: 0 for no effect and ±100 for the full control effect
Summary of the method: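 CellTiter-Glo luminescence, read on a CCD imager, scored viability of HEK293 cells after 24 hr compound exposure at 37C. Library tested in several concentrations, 1:5 steps, up to 41.7 uM; digitonin served as control.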

[9] = qHTS profiling for inhibitors of Plasmodium falciparum proliferation (AID 504749); also: potency is read from the fitted curve at half-maximal effect;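 as to activity, negative = inhibition: 0% = DMSO vehicle and full inhibition = artemisinin control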; as to all read-outs here: nearly all actives have a fitted effect of over 60% in size; settings: P. falciparum in erythrocytes, SYBR Green DNA, 72 h; for activity, negative = inhibition: at 28.7 µM (top of the series)
Summary of the method: as §1

[10] = tested on: AA1029; experiment: as above; settings: P. falciparum in erythrocytes, SYBR Green DNA, 72 h; series mostly up to 28.7 µM
Summary of the method: as §1

[11] = tested on: ATS189; experiment: as above; settings: P. falciparum in erythrocytes, SYBR Green DNA, 72 h; series mostly up to 28.7 µM
Summary of the method: as §1

[12] = tested on: ATS95; experiment: as above; settings: P. falciparum in erythrocytes, SYBR Green DNA, 72 h; series mostly up to 28.7 µM
Summary of the method: as §1

[13] = tested on: C2A; experiment: as above; settings: P. falciparum in erythrocytes, SYBR Green DNA, 72 h; series mostly up to 28.7 µM
Summary of the method: as §1

[14] = tested on: CP185; experiment: as above; settings: P. falciparum in erythrocytes, SYBR Green DNA, 72 h; series mostly up to 28.7 µM
Summary of the method: as §1

[15] = tested on: CP191; experiment: as above; settings: P. falciparum in erythrocytes, SYBR Green DNA, 72 h; series mostly up to 28.7 µM
Summary of the method: as §1

NC(N)=N/N=C/c1c(Cl)cccc1Cl
inactive: Potency [2] | Potency [3] | outcome [4] | Potency [5] | Potency [7]
-1.71%: activity [1]
active: Potency [6] 11.2 µM

CN(C)[C@@H]1C(=O)C(C(N)=O)=C(O)[C@@]2(O)C(=O)C3=C(O)c4c(O)ccc(Cl)c4[C@@H](O)[C@H]3C[C@@H]12
2.12%: activity [1]
inactive: Potency [2] | Potency [3] | outcome [4]

C[C@H](CS)C(=O)N1CCC[C@H]1C(=O)O
inactive: outcome [8] | Potency [3] | outcome [4] | activity, negative = inhibition ([9]; parasite line A) -25.9% | activity, negative = inhibition ([9]; parasite line B) 10.2% | Potency [5] | Potency [6] | Potency [10] | Potency [7] | Potency [11] | Potency [12] | Potency [13] | Potency [14] | Potency [15]

COCCc1ccc(OCC(O)CNC(C)C)cc1 (stereo not drawn)
inactive: Potency [2] | Potency [3] | outcome [4]

Nc1nc(N)c2nc(-c3ccccc3)c(N)nc2n1
inactive: outcome [8] | Potency [2] | outcome [4] | activity, negative = inhibition ([9]; parasite line B) 5.12% | Potency [10] | Potency [7] | Potency [11] | Potency [12] | Potency [13] | Potency [14] | Potency [15]
active: Potency [3] 2.86 µM | Potency ([9]; parasite line A) 2 µM | Potency [5] 7.08 µM

C(=C\c1ccccc1)/CN1CCN(C(c2ccccc2)c2ccccc2)CC1
inactive: Potency [2] | Potency [3] | outcome [4]

OCCN1CCN(CCCN2c3ccccc3C=Cc3ccccc32)CC1
active: Potency ([9]; parasite line A) 8.91 µM | Potency ([9]; parasite line B) 11.2 µM | Potency [5] 11.2 µM | Potency [6] 2 µM | Potency [10] 4.47 µM | Potency [7] 4.47 µM | Potency [11] 5.01 µM | Potency [12] 5.01 µM | Potency [13] 11.2 µM | Potency [14] 12.6 µM | Potency [15] 4.47 µM
inactive: outcome [8] | Potency [2] | Potency [3] | outcome [4]

CN1C[C@H](C(=O)N[C@]2(C)O[C@@]3(O)[C@@H]4CCCN4C(=O)[C@H](Cc4ccccc4)N3C2=O)C[C@@H]2c3cccc4[nH]cc(c34)C[C@H]21
inactive: Potency [2] | Potency [3] | outcome [4]

CCCN(CCC)CCc1cccc2c1CC(=O)N2
4.72%: activity [1]
inactive: Potency [2] | Potency [3] | outcome [4] | activity, negative = inhibition ([9]; parasite line A) -9.53% | activity, negative = inhibition ([9]; parasite line B) -8.71% | Potency [5] | Potency [6] | Potency [10] | Potency [7] | Potency [11] | Potency [12] | Potency [13] | Potency [14] | Potency [15]

CCCNC(C)C(=O)Nc1ccccc1C (stereo not drawn)
inactive: Potency [2] | Potency [3] | outcome [4]

COC(=O)[C@@H](N)Cc1ccc(O)c(O)c1
5.34%: activity [1]
inactive: Potency [2] | Potency [3] | outcome [4] | activity, negative = inhibition ([9]; parasite line B) -10.7% | Potency [10] | Potency [7] | Potency [11] | Potency [12] | Potency [14] | Potency [15]

CCn1nc(C(=O)O)c(=O)c2cc3c(cc21)OCO3
inactive: Potency [2] | Potency [3] | outcome [4]

C[C@]12CCC(=O)C=C1CC[C@@H]1[C@@H]2C(=O)C[C@@]2(C)[C@H]1CC[C@]2(O)C(=O)CO
inactive: Potency [2] | Potency [3] | outcome [4]
